These results are taken from PubChem BioAssay AID2315 (National Center for Advancing Translational Sciences (NCATS), 2010).

Hit rate of the full screen: of about 290,000 compounds, about 27,000 (9.3%) were called active. Only a selection was taken, and actives are over-represented in it overall. Unmarked numbers belong to inactive results. Rule as the data show it: active = inhibition mostly above about 28% (no sharp cut-off); inactive = mostly below about 43%.

By inhibition is commonly meant the change of the read-out against control, counted positive when it falls.

This assay in a line: A qHTS for Small Molecule Inhibitors of Shiga Toxin. Also: 0% is about no effect. The note with it: Vero cells, Shiga toxin protein synthesis inhibition reporter; at 38.7 µM, hits give high values.
As for `CN(Cc1ccc(F)cc1Cl)S(=O)(=O)c1cccs1`, the inhibition was 39.1%. Next, `COc1ccc(CCNC(=O)c2ccccc2-c2ccccc2C(=O)O)cc1OC`: -1.45%; `COc1ccccc1NC(=O)CCN1CCN(c2ccc(Cl)cc2)CC1`: -2.18%; `Cn1c(=O)c2c(nc(NCCNC(=O)c3ccco3)n2Cc2ccccc2F)n(C)c1=O`: -9.7%. Next, `COc1ccc(Nc2nnc(C)c3ccccc23)cc1`: 106% (active); `COCCN1CCn2c(nc3cc(NS(C)(=O)=O)ccc32)C1`: -2.98%; `O=C(CN1CCN(C(=O)C2CCCO2)CC1)Nc1c(Cl)cccc1Cl` (centres undefined): -6.84%. In the case of `CCOC(=O)c1ccc(NC(=O)CNC(=O)c2ccco2)cc1`, the inhibition is -21.4%. Next, `Cc1ccc(SCC(=O)NNC(=O)c2ccc(S(C)(=O)=O)cc2)cc1`: -6.84%; `CCOC(=O)N1CCN(C(=O)C(C)NC(=O)c2ccco2)CC1` (centres undefined): -4.62%. The same measure for `COc1ccccc1Cc1nc(-c2ccc(C)cc2)no1`: 57.4% (active); for `COc1cc(/C=C2\C(=N)N3N=C(CC(=O)N4CCOCC4)SC3=NC2=O)cc(OC)c1OC`: -7.7%; for `CCS(=O)(=O)C1=NSC2=NC(=O)/C(=C\c3ccc(OS(=O)(=O)c4ccccc4)cc3)C(=N)N21`: 14.7%. In the case of `Cc1ccc(OCC(=O)NCCCNC(=O)c2ccco2)cc1C`, the inhibition was -2.33%. The same measure for `O=C1Nc2ccccc2C12Nc1ccccc1S2` (centres undefined): 103% (active). As to `CC1=C(C(N)=O)C(c2ccc(F)cc2)n2nc(CCCO)nc2N1` (centres undefined), the inhibition was -5.77%. The same measure for `O=C(CSc1n[nH]c(=O)n1-c1ccccc1)Nc1ccccc1C(F)(F)F`: -2.01%; for `COc1ccc(/C=C(/CC(=O)Nc2ccc(C)cc2)c2nc3ccccc3s2)cc1`: 19.4%. On to `O=C(Cc1ccc(Cl)cc1)NCc1nc(-c2ccccc2)no1`, for which the inhibition was -5.48%. Turning to `Cc1cc(C)nc(NS(=O)(=O)c2ccc(N3C(=O)C4CCCCC4C3=O)cc2)n1` (centres undefined), the inhibition is -4.6%.

`O=C(Nc1cc(C(=O)Nc2ccc(S(=O)(=O)O)cc2)cc(C(=O)Nc2ccc(S(=O)(=O)O)cc2)c1)Nc1cc(C(=O)Nc2ccc(S(=O)(=O)O)cc2)cc(C(=O)Nc2ccc(S(=O)(=O)O)cc2)c1`: the inhibition is -5.01%. The same measure for `O=C(NCC(=O)N(Cc1cccs1)C(C(=O)NC1CCCCC1)c1ccco1)c1cccs1` (centres undefined): 4.26%; for `COC(=O)c1c(NC(=O)c2cccs2)sc2c1CCCC2`: 35.1%. The same measure for `CC(C)(C)C1CCc2c(sc3nc(SCC(N)=O)nc(N)c23)C1` (centres undefined): 42.9% (active); for `O=C(CSc1nnc(-c2ccncc2)o1)NCc1ccc(Cl)cc1`: -9.29%; for `CSc1ncc(Cl)c(C(=O)Nc2cc(C)ccc2C)n1`: -0.876%.

With `COC(=O)c1[nH]c2ccc(Br)cc2c1NC(=O)Oc1ccccc1`, the inhibition is 51.9% (active). Next, `COc1ccc(Br)cc1C1C2C=CCC(C)C2C(=O)N1Cc1ccccc1` (centres undefined): 2.19%. Next, `CCn1c(=O)c2ccccc2n(CC(=O)N2CCCc3ccccc32)c1=O`: -12.6%. `N#Cc1ccc(Cn2cc(C(=O)c3ccco3)c3ccccc32)cc1`: the inhibition is 92.3% (active). The same measure for `Cc1nc2ccccc2c(=O)n1-c1ccc(Cl)cc1Cl`: -14.3%; for `CCN1CCN(c2ccc(NC(=O)c3cnccn3)cc2)CC1`: 48.5% (active). Next, `COc1cc(/C=N/NC(=O)Nc2ccccc2)ccc1OCCOc1ccccc1C`: -4.02%. Next, `Cc1ccc(-n2c(-c3ccc(Cl)cc3)n[nH]c2=S)cc1`: 4%. For the compound `COC(=O)c1ccc(NC(=O)c2cc(Cl)ccc2OC)cc1`, the inhibition is 1.91%. Next, `COc1ccc(-c2noc(-c3ccc(C)cc3)n2)cc1`: 79% (active). The same measure for `COc1ccc(C2C3=C(CCCC3=O)N(CC(=O)O)C3=C2C(=O)CCC3)cc1`: 14.1%; for `COc1ccc(/C=N/Nc2ccccc2C(=O)O)cc1`: 31.8% (active). Next, `O=S(=O)(Nc1ccc(Oc2ncccn2)c(Cl)c1)c1ccc(F)cc1`: -3.73%; `O=C(NCc1cccnc1)c1ccccc1NC(=O)c1c(F)cccc1F`: -17.6%; `CCn1cc(/C=C(\NC(=O)c2ccc(C)cc2)C(=O)NCCN2CCOCC2)c2ccccc21`: 1.24%. Regarding `CC(=O)NCCc1ccc(S(=O)(=O)Nc2ccc(C)c(S(=O)(=O)N3CCOCC3)c2)cc1`, the inhibition was -1.5%. Next, `Cc1ccc(C)c(NC(=S)NNC(=S)Nc2ccc(C(C)C)cc2)c1`: 50.1% (active). The same measure for `CC(=O)NCC(=O)N1CCC(n2nccc2NC(=O)CCCc2ccccc2)CC1`: 30.2%; for `Cc1cc(O)cc(O)c1C(=O)Cc1cnn(-c2ccccc2)c1`: 52.3%. Next, `COc1cccc(NC(=O)CSc2nnc(Cc3ccc(OC)c(OC)c3)o2)c1`: -3.46%; `COc1ccc2oc(C(=O)NCC(Cc3ccccc3)N(C)C)c(C)c2c1` (centres undefined): 19.2%. For the compound `COc1ccc(C2NC(=O)N(C)C(C)=C2[N+](=O)[O-])cc1` (centres undefined), the inhibition is -11.1%.

In the case of `CCc1ccccc1NC(=O)c1ccc2c(c1)CCN2S(C)(=O)=O`, the inhibition is 21.4%. Take `CCN(CC)CCN1C(=O)C2C(C(=O)Nc3ccc(Br)cc3)C3C=CC2(O3)C1C(=O)NC1CCCCC1` (centres undefined): the inhibition is -12%. The same measure for `COc1cc2c(cc1OC)C(c1cccc([N+](=O)[O-])c1)=NCC2`: -8.7%; for `CCOC(=O)/C(C#N)=C/c1ccc(N2CCN(Cc3ccccc3)CC2)cc1`: 32.9%; for `O=C(CCCCCn1c(=S)[nH]c2ccsc2c1=O)NC1CCCCC1`: -10.2%. The same measure for `Cc1cc(C(C)(C)C)n2nc(C)c(-c3ccccc3)c2n1`: -4.85%; for `COc1ccc(NC(=O)CS(=O)(=O)c2ccccc2)cc1`: 28.2% (active); for `Cc1ccc(C)c(S(=O)(=O)N2CCCOC2CNC(=O)C(=O)NC2CCCCC2)c1` (centres undefined): 20.6%. Next, `O=C(CNC(=O)c1ccccc1)Oc1ccc([N+](=O)[O-])cc1`: -10.1%; `COc1ccccc1OCC(=O)OCn1c(SC)nnc(C)c1=O`: 5.34%.

For `Cc1ccc(OCCCC(=O)N2CCOCC2)c(C)c1`, the inhibition was 88.9% (active). The same measure for `S=C(NNC(=S)NC1CC2CCC1C2)NC1CC2C=CC1C2` (centres undefined): 38%; for `CC(=O)c1nn(-c2cccc(C(F)(F)F)c2)c(=O)[nH]c1=O`: 21.6%; for `O=C(Nc1ccccc1F)c1ccccc1-c1ccccc1`: 7.36%. Next, `Cc1ccc(C(=O)CSc2nc3ccccc3c(=O)n2N)o1`: 77.2%; `c1ccc(CN=C2Nc3ccccc3CS2)nc1`: 59.8% (active).
